PubChem BioAssay AID1159580 (chemical genetic matrix, 2015)
Several values for one entry are separate records, joined by “and”; a condition that tells them apart may be missing. Equal values may be shown once. Hit rate of the full screen: of about 5,500 compounds, about 2,000 (36%) were called active. Not shown: some 18% with an inconclusive outcome. Rule as the data show it: active = normalized growth mostly below about 0.91 (no sharp cut-off); inconclusive = no clear call, values can overlap the other calls; inactive = mostly above about 0.92. The list shows a part of the results.

Test: chemical genetic growth profiling, strain panel (AID 1159580);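 also: tested at 20 µM; growth read once vehicle control cultures reached saturation at 30 °C; 1 = growth at the plate median or of vehicle wells; lower values mean less growth of the strain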
Conditions: S. cerevisiae deletion strains, growth OD

Measured: normalized growth

Oc1ccc(Cl)c2cccnc12
active: locus YAL021C, strain ccr4, hits give low values 0.0729 | locus YAL026C, strain drs2, hits give low values 0.0768 | locus YAL030W, strain snc1, hits give low values 0.0588 | locus YBL061C, strain skt5, hits give low values 0.0618 | locus YBR009C, strain hhf1, hits give low values 0.0586 | locus YBR021W, strain FUR4, hits give low values 0.11 | locus YBR023C, strain chs3, hits give low values 0.0665 | locus YBR171W, strain sec66, hits give low values 0.0765 | locus YBR229C, strain ROT2, hits give low values 0.0466 | locus YBR231C, strain swc5, hits give low values 0.0699 | locus YBR279W, strain paf1, hits give low values 0.0591 | locus YCL011C, strain gbp2, hits give low values 0.0563 | locus YCL016C, strain dcc1, hits give low values 0.119 | locus YCL029C, strain bik1, hits give low values 0.0654 | locus YCL069W, strain vba3, hits give low values 0.0931 | locus YCR088W, strain abp1, hits give low values 0.0863 | locus YDL005C, strain med2, hits give low values 0.14 | locus YDL035C, strain GPR1, hits give low values 0.0492 | locus YDL040C, strain nat1, hits give low values 0.169 | locus YDL074C, strain BRE1, hits give low values 0.0799 | locus YDL101C, strain DUN1, hits give low values 0.0585 | locus YDL185W, strain tfp1, hits give low values 0.0618 | locus YDL192W, strain arf1, hits give low values 0.0648 | locus YDR001C, strain nth1, hits give low values 0.113 | locus YDR069C, strain doa4, hits give low values 0.0629 | locus YDR101C, strain arx1, hits give low values 0.0618 | locus YDR137W, strain rgp1, hits give low values 0.102 | locus YDR159W, strain sac3, hits give low values 0.284 | locus YDR162C, strain NBP2, hits give low values 0.0481 | locus YDR195W, strain ref2 0.112 | locus YDR297W, strain sur2, hits give low values 0.0577 | locus YDR318W, strain mcm21, hits give low values 0.0654 | locus YDR334W, strain swr1, hits give low values 0.0718 | locus YDR335W, strain msn5, hits give low values 0.0632 | locus YDR388W, hits give low values 0.0579 | locus YDR392W, strain spt3, hits give low values 0.12 | locus YDR502C, strain sam2, hits give low values 0.0635 | locus YEL003W, strain gim4, hits give low values 0.0561 | locus YEL037C, strain rad23, hits give low values 0.0834 | locus YEL061C, strain CIN8 (second series), hits give low values 0.113 | locus YEL061C, strain CIN8, hits give low values 0.0497 | locus YER015W, strain faa2, hits give low values 0.0605 | locus YER016W, strain bim1, hits give low values 0.0613 | locus YER110C, hits give low values 0.0829 | locus YER111C, strain swi4, hits give low values 0.0714 | locus YER155C, strain BEM2 (second series), hits give low values 0.0997 | locus YER155C, strain BEM2, hits give low values 0.0681 | locus YER167W, strain BCK2, hits give low values 0.0524 | locus YFR010W, strain ubp6, hits give low values 0.0733 | locus YGL078C, strain dbp3, hits give low values 0.0711 | locus YGL086W, strain mad1, hits give low values 0.0668 | locus YGL167C, strain pmr1, hits give low values 0.0738 | locus YGL173C, strain kem1, hits give low values 0.0702 | locus YGL227W, strain vid30, hits give low values 0.128 | locus YGL240W, strain doc1, hits give low values 0.0706 | locus YGL248W, strain PDE1, hits give low values 0.0483 | locus YGL253W, strain hxk2, hits give low values 0.0835 | locus YGR078C, strain PAC10, hits give low values 0.0502 | locus YGR135W, strain pre9, hits give low values 0.066 | locus YGR252W, strain gcn5, hits give low values 0.174 | locus YHR013C, strain ard1, hits give low values 0.101 | locus YHR027C, strain rpn1, hits give low values 0.0624 | locus YHR030C, strain SLT2, hits give low values 0.0509 and 0.106 | locus YHR079C, strain IRE1 (second series), hits give low values 0.0587 | locus YHR079C, strain IRE1, hits give low values 0.127 | locus YHR094C, strain hxt1, hits give low values 0.0631 | locus YHR129C, strain ARP1, hits give low values 0.0599 | locus YHR142W, strain chs7, hits give low values 0.0877 | locus YHR200W, strain rpn10, hits give low values 0.0662 | locus YIL066C, strain RNR3, hits give low values 0.0495 | locus YIL073C, strain SPO22, hits give low values 0.111 | locus YIL125W, strain kgd1, hits give low values 0.0705 | locus YIR030C, strain dcg1, hits give low values 0.0597 | locus YJL092W, strain hpr5, hits give low values 0.0945 | locus YJL095W, strain BCK1 (second series), hits give low values 0.0605 | locus YJL095W, strain BCK1, hits give low values 0.0616 and 0.0998 | locus YJL115W, strain asf1, hits give low values 0.146 | locus YJL129C, strain trk1, hits give low values 0.0826 | locus YJL134W, strain LCB3, hits give low values 0.0525 | locus YJL154C, strain vps35, hits give low values 0.102 | locus YJL164C, strain tpk1, hits give low values 0.0587 | locus YJL166W, strain qcr8, hits give low values 0.059 | locus YJL168C, strain set2, hits give low values 0.0636 | locus YJL187C, strain SWE1 (second series), hits give low values 0.0476 | locus YJR043C, strain POL32, hits give low values 0.0636 | locus YJR066W, strain TOR1, hits give low values 0.0218 | locus YKL009W, strain mrt4, hits give low values 0.0954 | locus YKL068W, hits give low values 0.0759 | locus YKL085W, strain MDH1 (second series), hits give low values 0.0618 | locus YKL085W, strain MDH1, hits give low values 0.0618 | locus YKL160W, strain elf1, hits give low values 0.082 | locus YKR001C, strain vps1, hits give low values 0.0627 | locus YKR026C, strain gcn3, hits give low values 0.122 | locus YKR091W, strain srl3, hits give low values 0.135 | locus YLL001W, strain dnm1, hits give low values 0.0833 | locus YLL026W, hits give low values 0.0593 | locus YLL041C, strain sdh2, hits give low values 0.065 | locus YLR027C, strain aat2, hits give low values 0.0538 | locus YLR039C, strain RIC1, hits give low values 0.0942 | locus YLR058C, strain SHM2, hits give low values 0.0495 | locus YLR102C, strain apc9, hits give low values 0.0664 | locus YLR113W, strain HOG1, hits give low values 0.168 | locus YLR221C, strain rsa3, hits give low values 0.0599 | locus YLR258W, strain gsy2, hits give low values 0.0596 | locus YLR262C, strain YPT6 (second series), hits give low values 0.108 | locus YLR262C, strain YPT6, hits give low values 0.103 | locus YLR268W, strain sec22, hits give low values 0.0689 | locus YLR320W, strain mms22, hits give low values 0.0776 | locus YLR330W, strain CHS5, hits give low values 0.0512 | locus YLR342W, strain FKS1 (second series), hits give low values 0.0673 | locus YLR342W, strain FKS1, hits give low values 0.0668 | locus YLR357W, strain rsc2, hits give low values 0.203 | locus YLR370C, strain arc18, hits give low values 0.0765 | locus YLR371W, strain rom2, hits give low values 0.066 | locus YLR384C, strain iki3, hits give low values 0.0582 | locus YLR418C, strain cdc73, hits give low values 0.0923 | locus YML016C, strain PPZ1, hits give low values 0.0462 | locus YML032C, strain rad52, hits give low values 0.0754 | locus YML120C, strain ndi1, hits give low values 0.0565 | locus YML124C, strain tub3, hits give low values 0.0612 | locus YMR058W, strain fet3, hits give low values 0.0641 | locus YMR078C, strain ctf18, hits give low values 0.0785 | locus YMR125W, strain sto1, hits give low values 0.244 | locus YMR129W, hits give low values 0.0599 | locus YMR205C, strain PFK2, hits give low values 0.12 | locus YMR223W, strain ubp8, hits give low values 0.0681 | locus YMR231W, strain pep5, hits give low values 0.0661 | locus YMR263W, strain SAP30, hits give low values 0.0554 | locus YMR307W, strain GAS1, hits give low values 0.132 | locus YNL067W, strain RPL9B, hits give low values 0.049 | locus YNL071W, strain lat1, hits give low values 0.0622 | locus YNL183C, strain NPR1, hits give low values 0.0694 | locus YNL209W, strain ssb2, hits give low values 0.0567 | locus YNL233W, strain BNI4, hits give low values 0.0547 | locus YNL248C, strain rpa49, hits give low values 0.194 | locus YNL250W, strain rad50, hits give low values 0.0731 | locus YNL271C, strain bni1, hits give low values 0.0769 | locus YNL298W, strain CLA4, hits give low values 0.076 | locus YNL307C, strain MCK1, hits give low values 0.0703 | locus YNL322C, strain KRE1 (second series), hits give low values 0.0667 | locus YNL322C, strain KRE1, hits give low values 0.0462 | locus YNR049C, strain mso1, hits give low values 0.0954 | locus YNR052C, strain pop2, hits give low values 0.065 | locus YOL006C, strain TOP1, hits give low values 0.117 | locus YOL147C, strain pex11, hits give low values 0.0602 | locus YOR001W, strain rrp6, hits give low values 0.0711 | locus YOR061W, strain CKA2, hits give low values 0.0478 | locus YOR069W, strain VPS5, hits give low values 0.0472 | locus YOR070C, strain gyp1, hits give low values 0.0596 | locus YOR080W, strain dia2, hits give low values 0.0638 | locus YOR083W, strain WHI5, hits give low values 0.0897 | locus YOR106W, strain vam3, hits give low values 0.0664 | locus YOR136W, strain idh2, hits give low values 0.0784 | locus YOR144C, strain elg1, hits give low values 0.0595 | locus YOR184W, strain ser1, hits give low values 0.0724 | locus YOR231W, strain MKK1, hits give low values 0.115 | locus YOR265W, strain rbl2, hits give low values 0.0564 | locus YOR270C, strain vph1, hits give low values 0.131 | locus YOR290C, strain snf2, hits give low values 0.0717 | locus YOR316C, strain cot1, hits give low values 0.0637 | locus YPL051W, strain arl3, hits give low values 0.062 | locus YPL055C, strain LGE1, hits give low values 0.0714 | locus YPL078C, strain atp4, hits give low values 0.0623 | locus YPL106C, strain sse1, hits give low values 0.096 | locus YPL240C, strain hsp82, hits give low values 0.083 | locus YPL256C, strain CLN2, hits give low values 0.129 | locus YPR119W, strain clb2, hits give low values 0.0694 | locus YPR141C, strain kar3, hits give low values 0.0792 | locus YPR163C, strain tif3, hits give low values 0.0744 | locus YPR167C, strain met16, hits give low values 0.0645 | strain wtn01, hits give low values 0.0639
